The list is not random: actives were taken first. Their share in the collection is about 10%.
SW480 rerep = DNA re-replication induction in SW480 cells; SW480 DNA re-replication, Hoechst DNA content imaging, 48 h; Potency, µM (highest dose often 46.1 µM), actives largely listed as activators; 1.8% of 340,000 active; note: nearly all actives have a fitted effect of over 55% in size
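Image-based read-out: total Hoechst fluorescence of nuclei (405 nm excitation, 500-530 nm emission), with hits raising the fraction of high-intensity nuclei. SW480 colon cells incubated 48 hr with compounds at 37 C.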
KB-3-1 tox = kills parental KB-3-1 adenocarcinoma cells; KB-3-1 viability, CellTiter-Glo ATP luminescence, 72 h; Potency, µM (doses to about 46.1 µM), actives largely listed as cytotoxic; 1.4% of 400,000 active; note: nearly all actives have a fitted effect of over 60% in size
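Using CellTiter-Glo luminescence, growth of non-resistant KB-3-1 adenocarcinoma cells is assessed 72 h after pin-tool compound addition at 37 °C. Normalized responses across the concentration series yield fitted curves.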
RORgamma inh = inhibitors of mouse ROR gamma transcriptional activity; Drosophila S2 Gal4-RORgamma UAS-luciferase reporter, 20 h; AID 2551; P51450; 5.4% of 310,000 active; Potency, µM (doses to about 53.6 µM), usual class: inhibitors; note: nearly all actives have a fitted effect of over 60% in size
Target sequence (P51450 whole entry, looked up, the tested form may be a part): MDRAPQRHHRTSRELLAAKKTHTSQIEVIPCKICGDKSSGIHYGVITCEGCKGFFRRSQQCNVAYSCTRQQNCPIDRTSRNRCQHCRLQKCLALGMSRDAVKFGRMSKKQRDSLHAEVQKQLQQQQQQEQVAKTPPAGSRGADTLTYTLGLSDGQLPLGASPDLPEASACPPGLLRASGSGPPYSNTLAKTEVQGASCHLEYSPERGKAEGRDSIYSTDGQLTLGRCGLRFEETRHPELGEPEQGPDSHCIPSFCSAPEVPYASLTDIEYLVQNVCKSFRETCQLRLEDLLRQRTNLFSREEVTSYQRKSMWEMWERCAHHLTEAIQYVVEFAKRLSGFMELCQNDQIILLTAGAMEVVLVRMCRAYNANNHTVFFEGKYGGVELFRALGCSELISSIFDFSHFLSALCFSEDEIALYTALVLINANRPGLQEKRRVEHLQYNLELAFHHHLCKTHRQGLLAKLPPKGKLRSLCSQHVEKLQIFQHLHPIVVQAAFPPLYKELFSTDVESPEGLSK
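ROR gamma transcriptional activity was tracked as Gal4-UAS luciferase output in stably transfected Drosophila Schneider cells, with compound added 1 hr before 700 uM copper sulfate induction and a 20 hr ambient-temperature incubation.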
VP16 counter = inhibits Gal4-VP16 luciferase reporter, ROR gamma counter-screen. Drosophila S2 Gal4-VP16 UAS-luciferase, luminescence, 20 h. Potency, µM (highest dose often 53.6 µM), actives largely listed as inhibitors. 3.5% of 310,000 active. AID 2546;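 note: Gal4-VP16 expression switched on by copper sulfate through the metallothionein promoter; nearly all actives have a fitted effect of over 50% in size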
KB-V1 MDR tox = kills drug-selected multidrug resistant KB-V1 cells | Potency, µM (series often up to 46.1 µM), actives largely listed as cytotoxic | 3.4% of 400,000 active | AID 1347076 | KB-V1 MDR cells viability, CellTiter-Glo, 72 h; note: nearly all actives have a fitted effect of over 60% in size
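Cells of the MDR subline KB-V1 are plated, dosed with compound at multiple concentrations, and incubated 72 h at 37 degrees C; CellTiter-Glo is then added and luminescence read after 10 min.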
MCF10A rereplic = induces DNA re-replication in MCF 10a normal breast cells; MCF 10A DNA re-replication, Hoechst nuclear intensity, 48 h; Potency, µM (doses to about 46.1 µM), most hits filed as activators; 2.9% of 350,000 active; note: nearly all actives have a fitted effect of over 50% in size
A number is an active result; 0 = inactive; ? = inconclusive; - = no result shown; ! = not active in a repeat. Calls come from the whole dose curve; as a rule, active = well fitted curve in the direction sought with a large enough effect; inconclusive = small, poorly fitted or top-dose-only effect, or another doubt; inactive = no such curve, though single readings can be large; an effect the other way counts as inactive or inconclusive.

SMILES	SW480 rerep	KB-3-1 tox	RORgamma inh	VP16 counter	KB-V1 MDR tox	MCF10A rereplic
O=[N+]([O-])c1ccccc1CN1CC=C(c2ccc(F)cc2)CC1	0	0	?	0	0	?
COc1cc(/C=N/NC(=O)CN2CCCCC2)ccc1OCc1ccccc1	?	0	0	0	0	0
O=C(O)c1cc([N+](=O)[O-])cc([N+](=O)[O-])c1O	-	-	0	0	-	-
CCOC(=O)c1ccc(NC(=O)c2cccn(Cc3ccc(C)cc3)c2=O)cc1	-	?	-	-	0	-
Nc1ccc2ccccc2c1	0	0	0	0	0	0
CC(C)N1CCN(Cc2cccc([N+](=O)[O-])c2)CC1	1.8µM	0	0	0	0	0
C[C@H]1O[C@@H](O[C@H]2[C@@H](O)C[C@H](O[C@H]3[C@@H](O)C[C@H](O[C@H]4CC[C@]5(C)C6CC[C@]7(C)[C@@H](C8=CC(=O)OC8)CC[C@]7(O)C6CC[C@@H]5C4)O[C@@H]3C)O[C@@H]2C)C[C@H](O)[C@@H]1O (stereo partly drawn)	-	-	2.51µM	0	-	-
Cc1ccsc1/C=C1\C(=O)NC(=S)N(C)C1=O	?	0	?	22µM	0	0
CC(=O)O[C@H]1C[C@H](O[C@H]2[C@@H](O)CC(O[C@H]3[C@@H](O)C[C@H](O[C@H]4CC[C@@]5(C)[C@H](CC[C@@H]6[C@@H]5CC[C@]5(C)[C@@H](C7=CC(=O)OC7)CC[C@]65O)C4)O[C@@H]3C)O[C@@H]2C)O[C@H](C)[C@H]1O[C@@H]1O[C@H](CO)[C@@H](O)[C@H](O)[C@H]1O (stereo partly drawn)	?	-	?	0	-	?
C[n+]1c2cc(N)ccc2cc2ccc(N)cc21	0	10µM	?	7.1µM	16µM	0
COC1C(O)C(OC2CC[C@]3(C=O)C4C(OC(C)=O)C[C@@]5(C)C(C6=CC(=O)OC6)CC[C@]5(O)C4CC[C@]3(O)C2)OC(C)C1OC(C)=O (stereo partly drawn)	-	-	0	0	-	-
COc1ccc(CCNC2CCCCCC2)cc1	3.3µM	0	0	0	0	0
COc1cc([C@@H]2c3cc4c(c(O)c3C[C@H]3COC(=O)[C@@H]32)OCO4)cc(OC)c1OC	-	0.52µM	-	-	4.1µM	-
CCOC(=O)c1c(N)n(CCCOC(=O)c2ccco2)c2nc3ccccc3nc12	?	12µM	0	0	?	?
CCOC(=O)c1c(NS(=O)(=O)c2ccccc2)n(CCCOC)c2nc3ccccc3nc12	?	0	0	0	0	0
CCOc1cc2c(cc1OCC)-n1cccc1C(c1ccc(OC)c(OC)c1)NC2 (stereo not drawn)	0	0	0	0	0	?
CC/C=C\C/C=C\C/C=C\C/C=C\C/C=C\CCCC(=O)NCCCC(=O)O	-	-	0	0	-	-
CC(C)(O)/C=C/C(=O)C(C)(O)C1C(O)CC2(C)C3CC=C4C(C=C(O)C(=O)C4(C)C)C3(C)C(=O)CC12C (stereo not drawn)	?	0.18µM	-	-	0.92µM	2.9µM
CCc1ccc(N2C(=O)NC(=O)/C(=C\c3cccn3CCOc3ccc(C(C)C)cc3)C2=O)cc1	?	?	0	0.4µM	?	7.3µM
COc1cc([C@H]2c3cc4c(cc3[C@@H](O)[C@@H]3COC(=O)[C@H]23)OCO4)cc(OC)c1OC	-	-	0	0	-	-
COc1cc([C@@H]2c3cc4c(cc3C[C@H]3COC(=O)[C@@H]32)OCO4)cc(OC)c1O	-	?	-	-	0	-
O=[N+]([O-])c1ccc(Cl)c([N+](=O)[O-])c1	?	?	-	-	16µM	?
Oc1ccc(Br)cc1CN1CCN(c2ccccc2)CC1	0	0	0	0	16.4µM	0
CCCCCn1c(NC(=O)c2ccco2)c(C(=O)OCC)c2nc3ccccc3nc21	3.7µM	0	0	0	0	5.8µM
CCOC(=O)c1cnc(SCc2ccc(Cl)c(Cl)c2)nc1N1CC1	4.1µM	0	-	-	8.2µM	13µM
SMILES	SW480 rerep	KB-3-1 tox	RORgamma inh	VP16 counter	KB-V1 MDR tox	MCF10A rereplic
Cc1ccc(S(=O)(=O)NN=Cc2cc(Cl)ccc2O)cc1	0	0	-	-	0	?
NC(N)=NN=C(/C=C/c1ccc([N+](=O)[O-])o1)/C=C/c1ccc([N+](=O)[O-])o1	?	-	5µM	?	-	?
CC(=O)OC1CC(OC2C(O)CC(OC3C(O)CC(OC4CCC5(C)C(CCC6C5CC(O)C5(C)C(C7=CC(=O)OC7)CCC65O)C4)OC3C)OC2C)OC(C)C1OC1OC(CO)C(O)C(O)C1O (stereo not drawn)	1.84µM	?	0	?	0.92µM!	0.184µM
Cc1ccc(/C=C2\C(=O)NC(=S)N(c3cccc(F)c3)C2=O)o1	0	0	11µM	0	0	0
COc1ccc(N2C(=O)/C(=C/c3ccc(C)o3)C(=O)NC2=S)cc1	0	0	0	0	0	0
O=C(Oc1ccccc1)N1CCC2(CC1)CCN(C(c1ccccc1)c1ccccc1)CC2	-	-	0	0	-	-
CC(=O)CC(c1ccc(O)cc1)c1c(O)c2ccccc2oc1=O (stereo not drawn)	-	-	0	0	-	-
NC(Cc1ccc(N(CCCl)CCCl)cc1)C(=O)O (stereo not drawn)	-	-	0	0	-	-
c1ccc2c(c1)CSc1ccccc1N2	0	0	-	-	0	0
ClC(Cl)(Cl)C(Cl)(Cl)Cl	-	-	0	0	-	-
Nc1ncnc2c1ncn2[C@@H]1O[C@H](COP(=O)(O)CP(=O)(O)O)[C@@H](O)[C@H]1O	0	0	-	-	15µM	0
CC(C)=CCCN1CCC(NC(=O)C(O)(c2ccccc2)C2CCCC2)CC1 (stereo not drawn)	-	-	0	0	-	-
CC1O[C@@H](O[C@@H]2C(O)C[C@H](O[C@@H]3C(O)C[C@@H](OC4CC[C@@]5(C)C6CC[C@]7(C)C(C8=CC(=O)OC8)CC[C@@]7(O)C6CC[C@@H]5C4)OC3C)OC2C)CC(O)[C@H]1O (stereo partly drawn)	-	-	3.16µM	0	-	-
CC1(C)C(=O)C=C[C@@]2(C)C1=C(O)C(=O)[C@@]1(C)C2CC[C@@]2(C)C(c3ccoc3)C[C@H]3O[C@@]321 (stereo partly drawn)	-	-	8.9µM	10µM	-	-
COc1ccc(C2NCc3ccc4c(c3-n3cccc32)OCO4)cc1O (stereo not drawn)	3.3µM	1.3µM	0	?	?	4.1µM
Cc1cc(C(=O)OCC(=O)Nc2ccc(F)cc2)c(C)n1C1CC1	0	0	-	-	23µM	0
C=C1C/C(=C\C)C(=O)O[C@@H]2CCN3CC=C(COC(=O)[C@@]1(C)O)[C@H]23	-	-	0	0	-	-
CCc1n[nH]c(=S)n1/N=C/c1c(C)nn(-c2ccccc2)c1Cl	0	?	7.1µM	?	1.3µM	0
O=C(Nc1ccncc1)c1cccn(Cc2ccccc2)c1=O	0	?	0	?	5.8µM	0
C=C(C)C1CCC(C)=CC1c1c(OC)cc(C)cc1OC (stereo not drawn)	-	-	0	0	-	-
CC(=O)O[C@H]1C[C@@H](O[C@@H]2[C@H](C)O[C@H](O[C@@H]3[C@H](C)O[C@H](O[C@@H]4CC[C@@]5(C)[C@@H](CC[C@]6(C)[C@]5(C)C[C@H](O)[C@]5(C)[C@@H](C7=CC(=O)OC7)CC[C@@]56O)C4)C[C@@H]3O)C[C@@H]2O)O[C@@H](C)[C@H]1O[C@H]1O[C@@H](CO)[C@@H](O)[C@@H](O)[C@@H]1O	-	-	0	0	-	-
CC(C)CCNC(=O)CN1C(=O)CN=C(c2ccccc2)c2ccccc21	0	0	0	0	0	0
S=c1[nH]nc(-c2ccccc2)n1C1C=CCCC1 (stereo not drawn)	0	0	0	2.8µM	0	0
Oc1ccc2c3c1O[C@H]1c4oc5ccccc5c4C[C@]4(O)[C@H](C2)N(CC2CC2)CC[C@@]314	-	-	0	0	-	-
N#CC(O)c1ccccc1 (stereo not drawn)	-	-	0	0	-	-
SMILES	SW480 rerep	KB-3-1 tox	RORgamma inh	VP16 counter	KB-V1 MDR tox	MCF10A rereplic
COCC(=O)N(c1c(C)cccc1C)C(C)C(=O)OC (stereo not drawn)	0	-	0	0	-	0
CCOC(=O)c1c(-n2c(C)cc(/C=C3\C(=O)NC(=O)N(C)C3=O)c2C)sc2c1CCCC2	?	0	0	0	23µM	?
O=C(Cl)/C=C/C(=O)Cl	-	-	0	0	-	-
CC1O[C@@H](OC2CC[C@@]3(C=O)C4CC[C@]5(C)C(C6=CC(=O)OC6)CC[C@@]5(O)C4CC[C@]3(O)C2)C(O)C(O)C1O (stereo partly drawn)	-	-	0	0	-	-
O=C1CC(=O)N(c2ccccc2)C(=O)N1c1ccccc1	0	0.29µM	0	0	0	0
CO[C@H]1[C@@H](O)CC(OC2[C@@H](O)CC(OC3[C@@H](O)C[C@H](OC4CC[C@@]5(C)C(CCC6C5CC(O)[C@]5(C)[C@H](C7=CC(=O)OC7)CCC65O)C4)O[C@@H]3C)O[C@@H]2C)O[C@@H]1C (stereo partly drawn)	0	-	2.51µM	0	-	0
c1cnc(N2CC[C@@]3(CCCNC3)C2)nc1	-	-	0	0	-	-
CCOC(=O)CCCc1cc[c]([Sb](=[O])([OH])[OH])cc1	-	0	-	-	0	-
